HCV inhibitor – qHTS Assay for Inhibitors of Hepatitis C Virus (HCV); 3.4% of 340,000 active; Potency, µM (doses to about 41.8 µM), for the others: at the highest dose activity change, negative = inhibition, usual class: inhibitors; Huh7.5.1 HCVcc-Cre infection, luciferase reporter, 44 h; AID 651820, 2012; further: potency means the concentration at half of the fitted maximal effect; on the % scale 0 is the no-effect control and ±100 the full control effect
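A cell-based infection assay in which seeded cells (1,000 per well) receive test compound after 4 h, are inoculated with HCVcc-Cre at approximately 0.5 moi, and are incubated 44 h before luminescence detection.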
HCMV inh – qHTS Assay for inhibitors of the human cytomegalovirus (HCMV) | HFF cells, HCMV-luciferase reporter, 72 h; hits give low values | activity change, negative = inhibition, % at 57.5 µM | 4.5% of 410,000 active | AID 1259415, 2018; in the data active means activity change below about -60%; inconclusive means no clear call, values can overlap the other calls; inactive means above about -39%; further: on the % scale 0 is the no-effect control and ±100 the full control effect
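Compounds were evaluated in HFFs infected with an HCMV luciferase reporter virus (MOI 1 PFU/cell). Luciferase in lysates collected 72 h post infection served as the replication measure.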
Pf growth 48h – Primary qHTS for delayed death inhibitors of the malarial parasite plastid, 48 hour incubation; P. falciparum luciferase growth in erythrocytes, 48 h; Potency, µM (series often up to 28.7 µM), for the others: at the top dose activity change, negative = inhibition, usual class: inhibitors; 5.9% of 310,000 active; AID 504832, 2011; further: potency means the concentration at half of the fitted maximal effect; on the % scale 0 is the no-effect control and ±100 the full control effect
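Erythrocytes infected with P. falciparum carrying an integrated firefly luciferase reporter (2% hematocrit, 0.1% parasitemia final) were exposed to compounds in RPMI 1640 with 0.5% Albumax at 37 C, 5% CO2. Growth inhibition was scored as reduced luminescence.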
SARS PLP yeast – qHTS of Yeast-based Assay for SARS-CoV PLP; AID 485353, 2010; 0.19% of 330,000 active; Potency, µM (series often up to 32.9 µM), inactives show at the top dose activity, positive = growth rescue, actives largely listed as activators; S. cerevisiae expressing SARS-CoV PLpro, growth rescue; calls by dose curve; further: potency means the concentration at half of the fitted maximal effect; 0% is about no effect; nearly all actives have a fitted effect of over 55% in size
Pf growth 96h – Primary qHTS for delayed death inhibitors of the malarial parasite plastid, 96 hour incubation. P. falciparum luciferase reporter growth, 96 h. 6.9% of 320,000 active. Potency, µM (top dose mostly 28.7 µM), for the others: at the highest dose activity change, negative = inhibition, actives largely listed as inhibitors. AID 504834, 2011; further: potency means the concentration at half of the fitted maximal effect; on the % scale 0 is the no-effect control and ±100 the full control effect
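Two-generation exposure (96 h) targets delayed-death phenotype. Reporter parasites carrying integrated firefly luciferase, in red cells at 2% hematocrit and 0.05% parasitemia final, kept at 37 C, 5% CO2; luminescence loss indicates inhibition.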
Sm TGR block – qHTS Assay for the Inhibitors of Schistosoma Mansoni Peroxiredoxins | Potency, µM (highest dose often 114 µM), inactives show at the highest dose activity change, negative = inhibition, usual class: inhibitors | AID 485364, 2010 | purified TGR, DTNB reduction, TNB absorbance 405 nm | 3% of 360,000 active | Schistosoma mansoni thioredoxin glutathione reductase (TGR), Q962Y6; further: potency means the concentration at half of the fitted maximal effect; on the % scale 0 is the no-effect control and ±100 the full control effect; nearly all actives have a fitted effect of over 60% in size
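Kinetic colorimetric format: TGR-catalysed, NADPH-driven DTNB reduction monitored via TNB absorbance. Enzyme dispensed at 20 nM; compound exposure 15 min at room temperature before reaction start.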
An asterisk follows results filed as active; ? = inconclusive; / = no result given; + = active, no number; [ ] = remark or other dose. Hits are enriched below; roughly 15% of the tested compounds scored in any of these assays. Unless noted, the call rests on the fitted dose curve; in most records, active means well fitted curve in the direction sought with a large enough effect; inconclusive means small, poorly fitted or top-dose-only effect, or another doubt; inactive means no such curve, though single readings can be large; an effect the other way counts as inactive or inconclusive.

SMILES	HCV inhibitor	HCMV inh	Pf growth 48h	SARS PLP yeast	Pf growth 96h	Sm TGR block
CCN(CC)C1CC(=O)N(c2cccc(C)c2)C1=O (stereo not drawn)	-3.1%	/	9.4%	-101.9%	?	3.55µM*
O=C(NC(=S)Nc1ccc(Br)cn1)c1cncc(Br)c1	-16.7%	-4.5	1.1%	-1.6%	13.1µM*	6.8%
Cn1nccc1C(=O)Nc1ccn(C23CC4CC(CC(C4)C2)C3)n1	?	-81.3*	37.5%	-32.7%	62.5%	-8.6%
CC(C(=O)c1ccc(-c2ccccc2)cc1)[n+]1cccc(C(N)=O)c1 (stereo not drawn)	9.5%	5.4	2.8%	-5.4%	9.28µM*	-22.1%
O=C(Nc1ccccc1Br)C1CCCN1S(=O)(=O)c1cccc2nsnc12 (stereo not drawn)	-13.0%	-24.0	-1.9%	-5.5%	?	-1.2%
CCOC(=O)C(CC)c1cc2n(c(=O)c1C#N)CCC21OCCO1 (stereo not drawn)	/	-10.2	/	/	/	/
COc1ccc(-n2nc(C(=O)NCC(=O)Nc3cc(OC)c(OC)c(OC)c3)c3ccccc3c2=O)cc1	-18.1%	-31.0	9.28µM*	1.4%	5.9%	3.4%
O=C(NC(=S)Nc1ccccc1Br)c1ccco1	-21.2%	29.8	-6.4%	-0.3%	?	35.5µM*
Cc1ccc(CN(C)C(=O)CSc2nnc3n2CCCCC3)c(C)c1	-7.0%	?	?	0.9%	7.38µM*	-14.3%
COc1ccc(Cl)cc1N(C(C)=O)c1nc(C)cc(C)c1C#N	13.0%	34.3	0.7%	2.7%	25.8%	14.0%
CCN(C(=O)c1cccn(Cc2ccccc2C)c1=O)c1ccccc1	/	-21.8	/	/	/	17.4%
O=C(N/N=C/c1cn(-c2cccs2)nc1-c1ccccc1)c1ccccc1Cl	11.2µM*	-17.3	-4.4%	-7.9%	29.7%	-3.1%
NC(=O)C1CCN(C(=O)CCNS(=O)(=O)c2cc(Br)cnc2N)CC1	6.7%	19.0	25.0%	-4.3%	15.2%	4.0%
CC(=O)Nc1ccc(S(=O)(=O)NCc2ccc(C)n2C)cc1	0.2%	-16.8	1.2%	-0.7%	3.3%	14.1µM*
CCc1ccc2[nH]c(=O)c(C(c3nnnn3CCOC)N3CCN(c4ccccc4)CC3)cc2c1 (stereo not drawn)	2.8%	27.6	?	1.1%	-3.6%	44.7µM*
CCCCSP1(=S)NCCCN1	21.3%	-12.5	33.8%	2.4%	1.2%	-8.3%
CCN(CC)CCCN1C(=O)c2oc3ccccc3c(=O)c2C1c1cccs1 (stereo not drawn)	-15.9%	/	10.2%	-4.5%	/	-18.4%
C=CCn1c(C)cc(C(=O)Cn2c(C(C)O)nc3ccccc32)c1C (stereo not drawn)	-3.9%	-65.8*	?	2.0%	12.8%	-6.3%
COC(=O)c1ccsc1NC(=O)CN1CCN(c2ncccn2)CC1	-6.5%	-7.5	11.7µM*	-8.0%	0.0%	-12.7%
COc1ccc(Sc2cccc3c2S(=O)(=O)N(C2CC2)C[C@@H](COCc2ccccc2)O3)cc1OC	/	-39.6	/	/	/	/
Cn1cc(-c2coc3c(C(=O)NCc4cccc(Cl)c4)cccc23)cn1	/	-19.4	/	/	/	/
COc1ccc(S(=O)(=O)N2CCN(c3ccc(F)cc3)CC2)cc1C(=O)N1CCCC1	?	48.2	-0.7%	12.5%	55.5%	-12.4%
Cc1c(NC(=O)C2CCCN2S(=O)(=O)c2cccc3nsnc23)cccc1C(=O)O (stereo not drawn)	-2.0%	-6.4	/	6.5%	9.28µM*	0.2%
CC(=O)c1ccccc1OCCCCN1CCCCC1	8.5%	13.6	38.4%	0.8%	?	-2.1%
CCC(C)Nc1cc(C)c(C#N)c2nc3ccccc3n12 (stereo not drawn)	?	-23.6	-6.2%[0.00184 µM]	0.7%	-0.8%	-6.4%
SMILES	HCV inhibitor	HCMV inh	Pf growth 48h	SARS PLP yeast	Pf growth 96h	Sm TGR block
COc1cc(/C=N/NC(=O)c2cc3ccccc3[nH]2)ccc1O	-9.9%	?	?	15.4%	?	2.1%
CCOC(=O)C1(CC2CC2)CCN(C(=O)c2ocnc2C)CC1	8.9%	2.2	12.6%	0.1%	-1.0%	-9.2%
OCC1O[C@H](OC2C(CO)O[C@@](O)(CO)C2O)C(O)C(O)C1O (stereo partly drawn)	/	/	0.8%	/	-4.8%	/
COc1cccc(C(=O)N2CCC(C(=O)NCc3ccco3)CC2)c1	8.9%	22.4	18.6%	0.3%	16.8%	-11.0%
CC1(c2nc3ccccc3[nH]2)c2ccccc2C(=O)N1Cc1ccccn1 (stereo not drawn)	/	9.4	/	/	/	/
O=C(CN1C(=O)NC2(CCCC2)C1=O)NCCN1C(=O)S/C(=C\c2ccccc2F)C1=O	0.6%	3.9	?	1.8%	4.65µM*	-12.5%
O=C(c1ccc(Cl)cc1)N1CCC(c2ccncc2)CC1	/	-17.0	/	/	/	1.1%
CN1c2ccccc2C(C)(C)C12C=Cc1cc(O)ccc1O2 (stereo not drawn)	5.62µM*	-37.7	?	-3.7%	?	?
Cc1[nH]n(C(C)(C)C)c(=O)c1Sc1ccccc1	13.4%	-19.8	-10.8%	-30.9%	11.7µM*	2.1%
CCOC(=O)C1=C(C)NC(C)=C(C(=O)OCC)C1c1ccc(OC)cc1	-25.5%	91.9	?	12.7%	-12.9%	-3.2%
CC(=O)O[C@H]1[C@H](O)[C@H](Oc2c(O)c(C)c3c4c2[C@@H](C)CC[C@@H]4[C@@H](C)C[C@H]3C=C(C)C)O[C@@H](C)[C@H]1O	-37.2%	/	/	-18.0%	/	/
Cc1noc(C)c1COC(=O)CCCc1c[nH]c2ccccc12	-5.4%	105.7	11.7µM*	-12.3%	?	-15.8%
